Molecules are shown by their SMILES. Activity calls are given as the source filed them. Calls follow the shape of the dose curve; as a rule, active = well fitted curve in the direction sought with a large enough effect; inconclusive = small, poorly fitted or top-dose-only effect, or another doubt; inactive = no such curve, though single readings can be large or run the other way.

The assay can be described thus: Validation qHTS assay for inhibitors of Activation Induced Cytidine Deaminase (AID): UDG Counterscreen signal (AID 1347427). Also: 0% is about no effect. Particulars: biochemical UDG counterscreen, fluorescence signal; series mostly up to 115 µM; activity, negative = inhibition: at the top concentration. An excerpt:
Assay Provider (PI) Patricia Gearhart Ph.D.
National Institute on Aging
National Institute of Health (NIH), Bethesda, MD
Assay Provider (PI) Rahul Kohli Ph.D.
Perelman School of Medicine
University of Pennsylvania, Philadelphia, PA
Activation-Induced Deaminase (AID) is a cytosine deaminase which converts cytosine into uracil within stretches of ssDNA. The presence of uracil in DNA initiates a cascade of mutagenic DNA repair to introduce point mutations and DNA double strand breaks. Specific targeting of AID to the immunoglobulin heavy chain loci (Igh) promotes mutagenesis in the antibody variable region for somatic hypermutation (SHM) or switch regions leading to class switch recombination (CSR). However, AID also plays a role in accumulating unnecessary mutations across the genome. Mis-targeting of AID results in the initiation of tumor development and leads to greater drug resistance among cancer cells when continually expressed. To identify an AID inhibitor, a small molecule library will be screened in collaboration with NCATS core facility at NIH. To confirm biological function, inhibitors will be examined in an in vitro murine B-cell activation assay and subsequent secondary validation screens. Top molecules will be further screened to identify inhibitory efficacy against a wild type primary splenocytes assay. Using these approaches, we hope to identify a small molecule with great efficacy and low toxicity for use as a molecular probe to further characterize AID's intricacies, or even as a therapeutic.
A FRET based analysis of cytosine deamination, was developed to identify potential inhibitors of AID catalytic activity. This screen has two signal output, Read 1 evaluates the AID inhibition response. The second readout (Read 2) evaluates UDG response and is uses as a counterscreen to exclude false positive inhibitors. Inhibition in AID and inactivity in the UDG signal is the desired outcome for this assay.
SEQUENCE No. (e.g., 1, 2, 3, etc.); […] (e.g., Cells, Incubation, Reagent, etc.); VALUE; DESCRIPTION
1a; Reagent; 3 uL; [4/3x] 1 uM AID/2.67 U/mL UDG
1b; Reagent; 3 uL; 2 U/mL UDG
1c; Reagent; 3 uL; 1 uM AID
2a; Compound; 46 nL; Follow-up plates (0.64 uM - 10 mM)
2b; Control; 46 nL; ATA ([…] - 10 mM)
3; Time; 10 min; incubation at room temperature
5; Time; 4 hr; incubation at room temperature
6; Reagent; 4 uL; [2x] 250 mM NaOH
7; Time; 15 sec; centrifuge at 1000 rpm
8; Time; 30 min; incubation at room temperature
9a; Detection; fluorescence (Read 1: AID); EnVision (PerkinElmer) plate reader, 540 excitation and 590 emission filters
9b; Detection; fluorescence (Read 2: UDG); EnVision (PerkinElmer) plate reader, 560 excitation and 665 emission filters
NOTES (numbers refer to sequence above)
1a; Reagents were dispensed in a medium-binding black solid-bottom Greiner plates (789176F) using a BioRptr liquid dispenser. Dispense 3 uL of [4/3x] 1 uM AID (provided by Kohli lab) and [4/3x] 2 U/mL UDG (NEB M0280L) into columns 1, 2, 5 to 48.
1b; Dispense 3 uL of [4/3x] 2 U/mL UDG into column 3.
1c; Dispense 3 uL of [4/3x] 1 uM AID into column 4.
2b; 10 mM Aurintricarboxylic Acid (Sigma A1895) (ATA, 8-point, n = 2, 1:2.5 dilution in column 2) double pin-transferred (Dip Factor = 2) using the Kalypsys (Wako USA) pintool equipped with a 1536 pinhead for a [final] range of 186 nM - 114 uM.
3; Room temperature incubation.
4; Dispense 1 uL of substrate mixture from the Kohli lab [4x] […] DJC20 and [4x] 250 nM DJC23 into columns 1 to 48 .
5; Room temperature incubation.
6; Dispense 4 uL of substrate mixture [2x] 250 mM NaOH into columns 1 to 48.
7; Centrifugation step to remove bubbles.
8; Room temperature incubation
9a; Fluorescence signal (column label AID) was read using the EnVision plate reader. Excitation filter = 540(8) nm, barcode = 311; Emission filter = 590(20) nm, barcode = 217; Mirror = D555, barcode = 405.
9b; Fluorescence signal (column label UDG) was read using the EnVision plate reader. […]
(In qHTS, concentration-response curves come from the screen itself.)
Take `Cc1cc(Cn2cnc3c2C[C@@H](C(=O)O)N(C(=O)C(c2ccccc2)c2ccccc2)C3)ccc1N`: the “activity, negative = inhibition” value was 12.4% (inactive).

Turning to `CC(=O)N[C@@H](Cc1c[nH]c2ccccc12)C(=O)OCc1cc(C(F)(F)F)cc(C(F)(F)F)c1`, the “activity, negative = inhibition” value was 11.4% (inactive).

For the compound `N=C(N)c1ccccc1`, the “activity, negative = inhibition” value is 8.1% (inactive).

As for `c1ccc2nc(C3=NCCN3)ccc2c1`, the “activity, negative = inhibition” value is 10.7% (inactive).

On to `Cn1ccnc1`, for which the “activity, negative = inhibition” value was 4.28% (inactive).

As for `OC[C@H]1O[C@@H](n2cnc3cncnc32)[C@H](O)[C@@H]1O`, the “activity, negative = inhibition” value is 11.9% (inactive).

On to `NCCCCN`, for which the “activity, negative = inhibition” value is 13% (inactive).

For `O=c1[nH]c(=O)c2nc3ccccc3nc2[nH]1`, the “activity, negative = inhibition” value is 3.3% (inactive).

In the case of `CC(O)C(O)[C@H]1CNc2nc(N)[nH]c(=O)c2N1` (stereo not given in full), the “activity, negative = inhibition” value is 13% (inactive).

`Cc1ccccc1/C=C/C1=NCCN1`: the “activity, negative = inhibition” value was 4.95% (inactive).

Turning to `CSC(N)=NCCC[C@H](N)C(=O)O`, the “activity, negative = inhibition” value is 4.42% (inactive).

As to `O=C(O)Cc1c[nH]c2ccc(O)cc12`, the “activity, negative = inhibition” value is -2.7% (inactive).

For the compound `O=C1NC(=O)c2cc(Nc3ccccc3)c(Nc3ccccc3)cc21`, the “activity, negative = inhibition” value was -9.03% (inactive).

Consider `NC1(C(=O)O)CCc2cc(C(=O)O)ccc21` (stereo not given), for which the “activity, negative = inhibition” value was 9.15% (inactive).

Consider `CC(N)(C(=O)O)c1ccc(C(=O)O)cc1` (stereo not given), for which the “activity, negative = inhibition” value was 12.6% (inactive).

Take `NC(=O)c1ccccc1`: the “activity, negative = inhibition” value is -1.45% (inactive).

In the case of `O=S(=O)(c1cccc2c(Cl)cccc12)N1CCCNCC1`, the “activity, negative = inhibition” value was 18.8% (inactive).

As for `O=C(O)C1CN(CCCP(=O)(O)O)CCN1` (stereo not given), the “activity, negative = inhibition” value was 7.61% (inactive).

Consider `COC1(C2=NCCN2)COc2ccccc2O1` (stereo not given), for which the “activity, negative = inhibition” value is 6.4% (inactive).

Regarding `N[C@H](C(=O)O)[C@H](O)C(=O)O`, the “activity, negative = inhibition” value is 5.93% (inactive).

For the compound `O=C(O)C1CCCNC1` (stereo not given), the “activity, negative = inhibition” value was 0.481% (inactive).

Turning to `Cc1cccc(C2CN(C)CCc3c2cc(O)c(O)c3Cl)c1` (stereo not given), the “activity, negative = inhibition” value was 6.73% (inactive).

Consider `NC(N)=NC(N)=Nc1cccc(Cl)c1`, for which the “activity, negative = inhibition” value is 9.83% (inactive).

Take `Cn1c(=O)c2c(nc(/C=C/c3cccc(Cl)c3)n2C)n(C)c1=O`: the “activity, negative = inhibition” value was -5.83% (inactive).

On to `OC[C@H]1O[C@H](n2cnc3c(N[C@H]4CCC[C@@H]4O)ncnc32)[C@H](O)[C@@H]1O`, for which the “activity, negative = inhibition” value is 16% (inactive).

On to `CCOC(=O)C12CC1/C(=N/O)c1ccccc1O2` (stereo not given), for which the “activity, negative = inhibition” value is 6.56% (inactive).

As to `Cc1ccc([N+](=O)[O-])cc1S(=O)(=O)N(C)C`, the “activity, negative = inhibition” value is -4.8% (inactive).

On to `COc1cc(/C=C(\C#N)C(=O)c2ccc(O)c(O)c2)cc(I)c1O`, for which the “activity, negative = inhibition” value is 4.57% (inactive).

In the case of `O[Si](CCCN1CCCCC1)(c1ccc(F)cc1)C1CCCCC1` (stereo not given), the “activity, negative = inhibition” value is -4.7% (inactive).

As to `c1ccc(C(NCc2cccnc2)(c2ccccc2)c2ccccc2)cc1`, the “activity, negative = inhibition” value was 6.52% (inactive).

With `O=c1cc(-c2ccccc2)[nH]c2nc(Cl)ccc12`, the “activity, negative = inhibition” value is 11.5% (inactive).

Turning to `CC(=O)[C@H]1CCC2C3CC=C4C[C@@H](OS(=O)(=O)O)CC[C@]4(C)C3CC[C@@]21C` (stereo not given in full), the “activity, negative = inhibition” value is 13.3% (inactive).

Regarding `CO/N=C(\C(=O)N[C@@H]1C(=O)N2C(C(=O)O)=C(CSc3nc(=O)c(O)nn3C)CSC12)c1csc(N)n1` (stereo not given in full), the “activity, negative = inhibition” value was 16.9% (inactive).

`Nc1ccc(CCNc2ncnc3c2ncn3C2OC(CO)C(O)C2O)cc1` (stereo not given): the “activity, negative = inhibition” value was 2.43% (inactive).

In the case of `CC(C)NCC(O)COc1ccc(CC(N)=O)cc1` (stereo not given), the “activity, negative = inhibition” value was 4.29% (inactive).

On to `Cc1nc(N=Nc2ccc(C(=O)O)cc2)c(COP(=O)(O)O)c(C=O)c1O`, for which the “activity, negative = inhibition” value was -2.17% (inactive).

Take `CCC1(O)CC2CN(CCc3c([nH]c4ccccc34)[C@@](C(=O)OC)(c3cc4c(cc3OC)N(C=O)C3[C@]45CCN4CC=C[C@@](CC)([C@@H](OC(C)=O)[C@]3(O)C(=O)OC)[C@H]45)C2)C1` (stereo not given in full): the “activity, negative = inhibition” value was 13.6% (inactive).

Take `C=C1C[C@@]23CC[C@H]4[C@@](C)(CCC[C@@]4(C)C(=O)O)[C@@H]2CC[C@]1(O)C3`: the “activity, negative = inhibition” value was 8.6% (inactive).

`COc1ccc(C(=O)NCc2cccnc2)cc1C(=O)NCc1cccnc1`: the “activity, negative = inhibition” value was 5.58% (inactive).

Regarding `CCCCCCCCCCC(C)(C)C(=O)Nc1c(OC)cc(OC)cc1OC`, the “activity, negative = inhibition” value is -6.06% (inactive).

The record behind these values is PubChem BioAssay (NCATS).
